KKLEB tox = counter-screen for CF NF-kB inhibitors: cytotoxicity | KKLEB CF airway cells viability, ATPlite luminescence, overnight; hits give low values; cells stimulated with P. aeruginosa culture filtrate | activity change (cytotoxicity), % at 5 µM | actives 0.36% (n = 360,000) | AID 602141;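 active = corrected activity change at or below -50% at 5 µM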
EWS-Fli block = blocks EWS/Fli oncoprotein-driven transcription. A673 NR0B1-luciferase reporter, viability-normalised. inhibition, % at 12.6 µM. actives 0.67% (n = 350,000). AID 651661;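 active = mean inhibition of at least 50% after viability correction, with every replicate also passing that limit; inconclusive = mean reaches 50% but only one of two replicates passes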;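 also: firefly luciferase signal divided by Alamar Blue viability fluorescence both relative to DMSO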
LGR2 inh = Drosophila LGR2 receptor signaling inhibition | HEK293 LGR2, CRE-luciferase, bursicon-stimulated, 4 h | inhibition, % at 9.99 µM | AID 720647 | actives 0.35% (n = 380,000);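 active = drop in luminescence signal, shown as inhibition above about 50% in the replicate tests, limit read from the data, passing the limit was not always enough; inconclusive = probably only some replicates passing the limit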;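 also: agonist challenge used bursicon conditioned medium at about half maximal strength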
CF NFkB block = blocks PAF-induced NF-kB reporter in cystic fibrosis cells; inhibition, % at 5 µM; AID 588850; actives 0.86% (n = 360,000); KKLEB NF-kB-GFP reporter, GFP fluorescence overnight;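 active = at least 50% inhibition at 5 µM, scaled per plate between neutral and stimulator controls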;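 also: PAF is a Pseudomonas aeruginosa culture filtrate used as stimulus; plate controls were PAF-stimulated DMSO wells for no effect and unstimulated DMSO wells for full effect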
TWEAK-Fn14 inh = blocks TWEAK-Fn14 interaction in a reporter cell assay; TWEAK-stimulated Fn14 reporter cells, luciferase luminescence, 8 h; inhibition, % at 10 µM; actives 2% (n = 360,000); AID 1159606; in the data active = inhibition above about 50%
TROY signal inh = inhibitors of TROY-dependent NF-kB signaling; actives 0.98% (n = 360,000); inhibition, % at 10 µM; Q293 LMP1-TROYcd NF-kB luciferase reporter, 4 h; AID 1347056;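 active = compounds whose plate-normalised and pattern-corrected inhibition of the luciferase reporter signal at the single screening dose is 50% or more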
Numbers without * were called inactive; ? = inconclusive; · = no result shown. An excerpt weighted towards active compounds, which were near 2.6% of everything screened.

SMILES	KKLEB tox	EWS-Fli block	LGR2 inh	CF NFkB block	TWEAK-Fn14 inh	TROY signal inh
Cc1cc(C)c2nc(NC(=O)c3ccco3)sc2c1	5	42	2	-24	59*	15
Cc1ccccc1S(=O)(=O)NCC[C@@H]1CC[C@@H](NC(=O)C2CC2)[C@H](CO)O1	·	2	7	·	·	·
O=C(C1CCOCC1)N1CC[C@@H]2[C@@H](CO)Nc3ccc(-c4ccc(F)cc4)cc3[C@@H]21	·	7	-5	·	·	·
COc1ccccc1-c1ccccc1[C@@H]1[C@@H](C#N)N(C(=O)C2CCOCC2)[C@H]1CO	·	-6	-6	·	·	·
CC(=O)c1cccc(-c2ccnc3c2CC(C(=O)NCc2cccs2)O3)c1 (stereo not given)	-14	73*	-8	15	27	19
Cc1cccc(NC(=O)c2nc[nH]c2C(=O)NCCCCCCNC(=O)c2[nH]cnc2C(=O)Nc2cccc(C)c2)c1	2	0	-3	-24	32	8
Cc1ccccc1C(=O)N/N=C/c1ccccn1	5	-50	57*	4	26	18
CCc1ccc(S(=O)(=O)Nc2ccc(O)c3ccccc23)cc1	-50	-17	18	94*	94*	-11
N#Cc1ccsc1NC(=O)CSc1ncnc2ccccc12	0	·	·	32	1	56*
COc1ccc(S(=O)(=O)Nc2ccc3c(c2)C(=O)N([C@@H](C)CO)C[C@H](C)[C@H](CN(C)S(=O)(=O)c2ccc(OC)cc2)OCCCC[C@H](C)O3)cc1	·	12	16	·	·	·
COc1cccc(NC(=O)CNC(=O)c2ccccc2)c1	-6	·	-16	-14	-24	-26
c1coc(-c2ccc3nncn3c2)c1	15	3	4	-10	20	-2
CC(C)NC(=O)N(C)C[C@@H]1Oc2cc(C#CCN(C)C)ccc2S(=O)(=O)N([C@H](C)CO)C[C@H]1C	·	-1	-2	·	·	·
O=C(/C=C/c1ccc(Cl)c([N+](=O)[O-])c1)Nc1cccc(NC(=O)c2ccco2)c1	6	-9	57*	6	55*	41
Cc1cccc(N=Cc2ccccc2O)c1C	2	-6	-13	-9	38	-7
O=C(OCn1ncc(Br)c(Br)c1=O)c1ccccc1Cl	-96*	·	27	91*	97*	80*
Cc1ccc(CSC(Nc2ccc(F)cc2)=C(C#N)C#N)cc1	-43	8	·	41	53*	48
COc1cc2c(cc1OC)C(C)N(C(=O)c1c(C)noc1C)CC2 (stereo not given)	-8	-3	·	-10	-3	0
Cc1ccc2c(c1)sc(=NC(=O)C1CC1)n2C	7	-82	-57	-22	6	-47
COc1cc(C2C(C#N)=C(N)Oc3cc4c(cc32)OCO4)cc(OC)c1OC (stereo not given)	-10	62*	3	48	-2	28
C[C@@H]1CN([C@@H](C)CO)C(=O)c2cc(C#CCc3ccccc3)cnc2O[C@H]1CN(C)Cc1cccc(F)c1	·	11	14	·	·	·
C[C@H](CO)N1C[C@H](C)[C@H](CN(C)Cc2ccc3c(c2)OCO3)Oc2ccc(NC(=O)Cc3cn(C)c4ccccc34)cc2CC1=O	·	-4	-5	·	·	·
Cc1cc(NC(=O)c2cccc(S(=O)(=O)N3CCCCCC3)c2)n(-c2ccccn2)n1	-8	·	-11	19	52*	9
Cc1ccc(F)cc1CNC(=O)c1cc(COc2ccc3ncccc3c2)on1	-27	1	-19	30	75*	46
COCCN=C1NN=C(c2cc(C)n(CC3CCCO3)c2C)CS1 (stereo not given)	0	-16	22	6	13	1
C[C@H](CO)N1C[C@H](C)[C@@H](CN(C)C(=O)C2CCC2)Oc2ncc(C#CC(C)(C)O)cc2C1=O	·	-8	-1	·	·	·
CC(CCc1ccccc1)NC(=O)COC(=O)c1ccc(S(C)(=O)=O)c([N+](=O)[O-])c1 (stereo not given)	-64*	5	38	91*	71*	70*
O=c1c2ccccc2sn1-c1cccc(Cl)c1	-2	3	1	60*	8	10
COc1ccc(S(=O)(=O)N(C)C[C@@H]2Oc3ccc(NC(=O)c4ccncc4)cc3CC(=O)N([C@H](C)CO)C[C@H]2C)cc1	·	-10	-7	·	·	·
